# D1 antag: human D1 dopamine receptor antagonism | P21728 | HEK293 TREx D1 cells, calcium flux, dopamine EC80; stronger effect = lower value | activity change, negative = inhibition, % at 10 µM | hit rate 3.2% among 360,000 | AID 504652; in the data active means activity change below about -30%
#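 Compound effects on dopamine-evoked calcium signalling were measured in tetracycline-induced HEK293 Trex D1 cells. Dopamine at EC80 followed a 180 s compound pre-read, and fluorescence was tracked kinetically for 180 s more.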
# TRHR enhancer: TRH receptor (human) allosteric enhancement. TRHR cells, fluo-8 calcium fluorescence, EC20 TRH enhancement. enhancement, % at 2 µM. hit rate 0.66% among 360,000. P34981; in the data active means enhancement above about 30%
# Target sequence (P34981 whole entry, looked up): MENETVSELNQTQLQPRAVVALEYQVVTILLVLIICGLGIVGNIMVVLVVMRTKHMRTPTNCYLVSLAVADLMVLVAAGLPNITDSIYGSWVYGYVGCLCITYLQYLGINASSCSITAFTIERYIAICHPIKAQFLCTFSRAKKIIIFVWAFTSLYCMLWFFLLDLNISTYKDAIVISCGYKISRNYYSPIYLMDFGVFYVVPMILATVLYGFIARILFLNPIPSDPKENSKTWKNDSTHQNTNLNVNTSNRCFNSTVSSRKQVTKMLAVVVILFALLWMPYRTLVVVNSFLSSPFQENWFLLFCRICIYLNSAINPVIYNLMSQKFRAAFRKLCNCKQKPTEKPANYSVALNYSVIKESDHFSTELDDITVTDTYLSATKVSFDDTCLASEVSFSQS
#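 TRHR-expressing cells loaded with fluo-8 calcium dye were read kinetically (ex 480/em 530) during compound addition, then stimulated with an EC20 of TRH (10 nM final). Enhancement of the Gq-mediated intracellular calcium response was scored.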
# TRHR ag: agonists of human TRH receptor. AID 493084. TRHR cells, calcium flux fluo-8, FDSS agonist mode. P34981. activation, % at 2 µM. hit rate 0.18% among 360,000
#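 Fluo-8-loaded TRHR cells; 10 s baseline, compound added, kinetic Ca2+ fluorescence read 1/s, agonist mode.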
# D1 ag: human D1 receptor agonism. P21728. HEK293 T-REx D1 cells, calcium flux, agonist mode. activation, % at 2 µM. hit rate 1% among 360,000. AID 504660
#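 Agonism was scored from calcium flux recorded over 180 s (1 read/s) after pintool compound addition, following a 10-cycle baseline. Cells were inducible force-coupled HEK293 TREx D1, plated overnight at 30 C and loaded with no-wash calcium dye.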
# D1 potentiator: enhances dopamine response at the human D1 receptor; P21728; potentiation, % at 10 µM; HEK293 TREx D1 cells, calcium flux, dopamine EC20 potentiation; AID 504651; hit rate 0.036% among 360,000; in the data active means potentiation above about 30%
# USP1 inh: blocks the human USP1/UAF1 deubiquitinase complex | O94782 | recombinant USP1/UAF1, Ub-Rhodamine cleavage fluorescence | Potency, µM (doses to about 57.1 µM), usual class: inhibitors | hit rate 0.23% among 390,000; active means well fitted inhibition curve with a large enough effect; inconclusive means small, poorly fitted or top-dose-only effect; inactive means no such curve, though single readings can be large or run the other way; further: nearly all actives have a fitted effect of over 60% in size
#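 1 nM enzyme complex + cpd, 15 min RT; start with Ub-Rho 150nM final; kinetic fluorescence ex 480/em 540, 6 reads q60 s. Buffer 50mM HEPES pH 7.8, 0.5mM EDTA, 0.1 mg/ml BSA, 1mM TCEP, 0.01% Tween-20.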
# A number is an active result; – = inactive; ? = inconclusive; · = no result given. Compounds with a hit are over-represented: about 4.4% of the library has one in this group of screens. Unless noted, no stated cut-off is given here; in the data, active means activation above about 30%; inactive means the rest.
SMILES,D1 antag,TRHR enhancer,TRHR ag,D1 ag,D1 potentiator,USP1 inh
CC1CCN(CCOCCSc2ccc(Cl)cc2)CC1,-44,–,–,–,–,–
COc1ccc(NC(=O)CNC(=O)C23CC4CC(CC(C4)C2)C3)c(OC)c1,–,–,–,–,–,–
CCCCCCCC(O)CC(CC1CCCCC1)C(=O)NN (configuration not stated),–,32.9,–,–,–,–
O=C(CCNS(=O)(=O)c1ccc2c(c1)CCN2C(=O)C1CC1)N1CCN(c2ccc(F)cc2)CC1,-37,–,–,–,–,?
CCOC(=O)N1CCC(N2CCN(S(=O)(=O)c3ccc(C)cc3)CC2)CC1,–,–,–,–,–,–
CCN1C(=O)/C(=C2/C=CC=CN2C)SC1=S,-33,–,–,–,–,–
Cn1cc(-c2cc3n(n2)CCC(=O)N3CCCC(=O)NCc2ccccc2Cl)c2ccccc21,-48,–,–,–,–,–
O=[N+]([O-])c1ccccc1/C=C/CN1CCCCC1CO (configuration not stated),-34,–,–,–,–,–
O=C(COC(=O)c1cccc(S(=O)(=O)N2CCN(c3ccccc3)CC2)c1)NCC1CCCO1 (configuration not stated),-34,–,–,–,–,–
CC(=O)Nc1cnc(NC(=O)c2cccc(F)c2)cc1C,-36,–,–,–,–,–
Cc1cc(C(=O)OCC(=O)NCCC(C)C)c2ccccc2n1,-47,–,–,–,–,–
COc1cccc(CNC(=O)CC(c2ccc(F)cc2)N2Cc3ccccc3C2=O)c1 (configuration not stated),–,–,–,–,–,–
CC1CN(C(=O)CCC(=O)NCc2cccc(Cl)c2)c2ccccc2S1 (configuration not stated),-32,–,–,–,–,–
Oc1ccccc1N1CCN(C(=S)Nc2ccc(SC(F)F)cc2)CC1,–,–,–,–,–,–
Cc1cc(NC(=O)/C=C/c2cccc(F)c2)n(-c2nc3ccccc3[nH]2)n1,–,–,–,–,–,–
O=C(COC(=O)/C=C/c1ccccc1)NCc1ccco1,·,·,·,·,·,–
COc1ccc(NC(=O)Cn2c(=O)n(Cc3ccco3)c(=O)c3cc(OC)c(OC)cc32)cc1,–,–,–,–,–,–
CCOc1ccc(-n2c(=O)c3c(C)c(C)sc3n(CC(=O)NCCc3ccccc3)c2=O)cc1,–,–,–,–,–,?
Cc1ccc(NC(=O)CN(C)C(=O)Cn2ccsc2=N)cc1,–,–,–,–,–,–
Cc1ccc(/C=C/C(=O)Nc2ccc(S(=O)(=O)Nc3cc(C)nc(C)n3)cc2)cc1,–,–,–,–,–,–
Cc1cc2cc(CNC(=O)C3CCCC3)ccc2n1C,-30,–,–,–,–,–
Cc1cccc(C(=O)N2c3ncnn3C3(CCCCC3)[C@@H]3CCCC[C@@H]32)c1,–,–,–,–,–,–
O=C(COC(=O)c1cccc(S(=O)(=O)N2CCN(c3ccc(F)cc3)CC2)c1)NCC1CCCO1 (configuration not stated),–,–,–,–,–,–
Clc1cccc(Cl)c1OCCCCN1CCCCC1,–,–,–,–,–,–
O=C1C=C(NC(=O)Nc2ccc(Cl)c(Cl)c2)CCC1,-54.3,–,–,–,–,–
SMILES,D1 antag,TRHR enhancer,TRHR ag,D1 ag,D1 potentiator,USP1 inh
COc1ccc2oc(C(=O)OCC(=O)NC3CCCC3)c(C)c2c1,-37,–,–,–,–,–
O=C(CN1CCCCC1)Nc1ccccc1,–,–,–,–,–,–
O=C(/C=C/c1ccc([N+](=O)[O-])cc1)c1cccs1,–,–,–,–,–,–
O=C(C1=C[C@@H](c2csc3ccccc23)C[C@@H](OCc2ccc(CO)cc2)O1)N1CCN(Cc2ccccc2)CC1,–,31,–,–,–,?
COCCCNC(=O)c1ccc2c3c(onc13)-c1ccccc1C2=O,–,–,–,–,–,20µM
CN(Cc1nc2ccccc2c(=O)[nH]1)C(=O)c1cccc(S(=O)(=O)N2CCCCCC2)c1,–,–,–,–,–,–
Cc1cc2c(s1)c1cnn(Cc3ccc(F)c(F)c3)c(=O)c1n2C,–,–,–,–,–,·
